Nrf2 inh = Nrf2 qHTS screen for inhibitors | A549 ARE-Fluc reporter, luciferase luminescence, 18-24 h | hit rate 2.1% among 360,000 | Potency, µM (series often up to 46 µM), usual class: inhibitors; also: nearly all actives have a fitted effect of over 60% in size
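Nrf2 function is reported as luminescence of an ARE-controlled luciferase in A549 cells. Compounds were tested at several concentrations, and a CellTiter-Fluor read on the same wells flagged cytotoxicity.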
miR-21 act = qHTS Assay for Modulators of miRNAs and/orActivators of miR-21; HeLa miR-21 FLuc reporter, luciferase, 48 h; Potency, µM (top dose mostly 38.3 µM), hits mostly activators; 340,000 tested, under 10 active; AID 2288, 2010;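 also: miR-21 action dims this reporter so a rising signal means less miR-21 action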
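Using DMEM plus 10% FBS, HeLa miR-21-FLuc cells are incubated with test compounds (final up to about 40uM) for 48 hours; firefly luciferase signal is then imaged following reagent-mediated lysis.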
ClpP mod = qHTS Assay for Activators of ClpP | ATP-dependent Clp protease proteolytic subunit (Bacillus subtilis (strain 168)), P80244 | Potency, µM (titrated, usually from 57.5 µM) | AID 651965, 2013 | hit rate 1.9% among 340,000 | purified B. subtilis ClpP, FRET peptide cleavage, 20 min; active = well fitted falling curve with a large enough effect; inconclusive = small, poorly fitted or top-dose-only effect; inactive = no such curve, though single readings can be large or run the other way; also: the source files actives as falling curves though it sought activators and does not explain the sign; nearly all actives have a fitted effect of over 65% in size
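ClpP 10 microg/mL final, pH 8 Tris/KCl buffer with BSA, glycerol, Tween-20; compound pinned in; FRET-FV substrate; RT 20 min; Ex320/Em430; ΔFRET vs ADEP 5.8 microM, DMSO, no enzyme.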
Nrf2 activator = qHTS of Nrf2 Activators; AREc32 ARE-luciferase reporter (MCF7-derived line), luminescence, 24 h; Potency, µM (series often up to 46.1 µM), most hits filed as activators; hit rate 0.31% among 410,000; also: nearly all actives have a fitted effect of over 65% in size
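For detection, Steady-Glo was added and plates sat 30 min at RT; before that, AREc32_Fluc cells grown overnight in OPTI-MEM/5% FBS had been treated with 23 nL compound for 24 hr at 37 deg C.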
p53 reactivation = qHTS assay for re-activators of p53 using a Luc reporter. H1299 p53-A138V BP100-luciferase reporter, luminescence, 24 h. Potency, µM (highest dose often 92.2 µM), most hits filed as activators. hit rate 0.063% among 320,000. AID 504706, 2011; also: nearly all actives have a fitted effect of over 45% in size
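H1299 (p53-null), stable ts p53-A138V + BP100-Luc; 1000 cells/well, Opti-MEM/10% FBS; cpd 4 pt, 1:5; 24 h, 37 deg C, 5% CO2; detection reagent 10 min RT; luminescence.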
A549 viability = Nrf2 qHTS screen for inhibitors: counterscreen for cytotoxicity; hit rate 0.16% among 390,000; Potency, µM (doses to about 46 µM), actives largely listed as inhibitors; A549 ARE-Fluc cells, CellTiter-Fluor viability, 18-24 h
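A549 ARE_Fluc cells in 5% FBS OPTI-MEM were exposed to compounds in concentration-response for 18-24 h at 37 deg C. Viability was read by CellTiter-Fluor fluorescence (Ex 405/Em 525) after 30 min, before the luciferase read.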
Hits are given with their value; 0 = inactive; ? = inconclusive; - = no result given; ! = not confirmed by another sample; [ ] = dose if it differs, or a comment. Shown are actives, neighbours in structure and some others; about 3.7% of the full set was active somewhere. Unless noted, calls follow the shape of the dose curve; as a rule, active = well fitted curve in the direction sought with a large enough effect; inconclusive = small, poorly fitted or top-dose-only effect, or another doubt; inactive = no such curve, though single readings can be large; an effect the other way counts as inactive or inconclusive.

SMILES | Nrf2 inh | miR-21 act | ClpP mod | Nrf2 activator | p53 reactivation | A549 viability
COc1cc(OC)c2c(-c3ccccc3)cc(=O)oc2c1C(CCN1CCOCC1)c1ccc2c(c1)OCO2 (stereo not given) | 0 | - | ? | 0 | 0 | 0
CN1CCN(C(=O)c2ccc(-c3ccccc3)cc2)CC1 | 0 | 0 | 32µM | 0 | 0 | 0
CCOC(=O)c1sc(NC(=O)c2cc(-c3ccc(C)cc3)nc3ccccc23)c(C#N)c1C | 0 | 0 | 0 | 0 | 0 | 0
CCCCN(C)C(=O)c1ccc2c(c1)N(Cc1ccc(F)cc1)C(=O)c1ccccc1S2(=O)=O | 16µM | 0 | 0 | 0 | - | ?
O=C(c1cccc(F)c1)N1CCC(N2CCOCC2)CC1 | - | 0 | 14µM | 0 | 0 | 0
COc1ccc(C(C(=O)Nc2ccc3c(c2)OCCO3)n2c(=O)c(-c3ccco3)nc3ccccc32)cc1 (stereo not given) | - | - | 0 | - | - | -
Cc1ccccc1C(=O)Nc1ccc(-c2nc3ccc(C(=O)c4ccccc4)cc3[nH]2)cc1 | 21µM | 0 | ? | 0 | 0 | 0
Cn1c2ccccc2c(=O)c2ccc(NCc3ccc4c(c3)OCO4)cc21 | 26µM | - | 0 | 0 | - | 0
CCc1ccc(S(=O)(=O)c2c(C(=O)c3ccc(C)c(C)c3)cnc3ccccc23)cc1 | 0 | 0 | 0 | 0 | - | 0
Cc1ccccc1-c1nnn(CC(=O)Nc2sc3c(c2C#N)CCC(C(C)(C)C)C3)n1 (stereo not given) | 0 | 0 | 0 | 0 | - | 0
O=C(Cn1c(-c2cccs2)cc2ccccc21)N1CCN(c2ccc(Cl)cc2)CC1 | 0 | 0 | 10µM | 0 | - | 0
CCOC(=O)c1nn(-c2ccc(OC)cc2)c(=O)c2c(NC(=O)Cc3ccccc3)scc12 | 0 | - | - | - | - | 0
Cc1cccc(-c2noc(-c3cccnc3NCc3ccc(Cl)cc3)n2)c1 | ? | 0 | 0 | 0 | - | 0
CCOC(=O)c1sc2nc(C)nc(NCc3ccccc3OC)c2c1C | 21µM | 0 | 0 | 0 | 0 | 0
COc1cc2nc(N3CCCN(C)CC3)nc(N)c2cc1OC | - | - | 0 | - | - | -
O=C(CSc1nc2nn(-c3ccccc3)c(=O)c-2c2n1CCCCC2)Nc1cccc(F)c1 | 9.2µM | - | 0 | 0 | 0 | 0
COc1ccc(-c2cc(C(F)F)n3ncc(C(=O)N4CCN(C)CC4)c3n2)cc1 | 0 | 0 | 25µM | 0 | 0 | 0
O=c1c2ccccc2sc2ccc(C#CC3(O)CCCCC3)cc12 | 21µM | - | 0 | 0 | - | 0
NC(=O)CC(NC(=O)c1ccccc1)c1ccc(N2CCN(c3ccc(F)cc3)CC2)c([N+](=O)[O-])c1 (stereo not given) | 21µM | 0 | 0 | 0 | 0 | 0
O=C(c1cnn2c(C(F)F)cc(-c3ccccc3)nc12)N1CCc2ccccc2C1 | 23µM | 0 | - | 0 | 0 | ?
CCOC(=O)c1c(C)oc2nc(C)nc(NCCCN3CCN(c4ccccc4OC)CC3)c12 | 0 | 0 | 0 | 0 | - | 0
Cc1ccc(-c2noc(CSc3nnc(C)n3-c3ccc(C)c(C)c3)n2)cc1 | 16µM | 0 | 0 | 0 | - | 0
CCCN1CCCc2cc(CN)ccc21 | 9.2µM | 0 | ? | 0 | 0 | 0[1.84 µM]
CN1C(=O)N(CC(=O)Nc2cccc(S(=O)(=O)N(C)c3ccccc3)c2)C(=O)C12CCCCC2 | 0 | - | 0 | 0 | 0 | 0
Cc1ccc(S(=O)(=O)N2CCC(c3nnc(-c4cccc(C)c4)o3)CC2)cc1 | ? | 0 | 0 | 0 | - | 0
SMILES | Nrf2 inh | miR-21 act | ClpP mod | Nrf2 activator | p53 reactivation | A549 viability
CN(c1cccc(NC(=O)CN2C(=O)c3ccccc3S2(=O)=O)c1)S(C)(=O)=O | - | 0 | 28µM | 0 | 0 | 0
CCOC(=O)N1CCN(C(=O)c2ccc3nc4ccsc4c(=O)n3c2)CC1 | 0 | 0 | 0 | 0 | 0 | 0
COCCNC(=O)C1CCCN(C(=O)/C=C/c2ccccc2)CC1 (stereo not given) | - | - | 0 | 0 | - | -
COc1ccc(NC(=O)C(NC(=O)/C=C\c2ccc3c(c2)OCO3)c2ccccc2)cc1 (stereo not given) | 0[9.27 µM] | 0 | ? | 0 | - | ?
N=c1scc(-c2ccccc2)n1/N=C/c1ccco1 | 0 | 0 | 0 | 11µM | ? | 0
Cc1sc2ccccc2[n+]1CCCCBr | - | - | 0 | - | - | -
COCCNC(=O)Cn1c(=O)n(CCCCCC(=O)NCc2ccccc2Cl)c(=O)c2sccc21 | 0 | 0 | 0 | 0 | - | 0
CCn1nc(C)c(CCN(C)C(=O)Nc2cc(Cl)ccc2C)c1C | - | 0 | 0 | 0 | - | 0
COCCN(C(=O)COC(=O)COc1ccc2c(c1)CCC2)c1c(N)n(Cc2ccccc2)c(=O)[nH]c1=O | ? | - | 0 | 0 | 0 | 0
COc1cccc2c1C(=O)c1c(O)c3c(c(O)c1C2=O)C[C@@](O)(C(=O)CO)C[C@@H]3O[C@H]1C[C@H](N)[C@H](O)[C@H](C)O1 | ? | ? | 0 | 0 | ? | 0
O=C(CSc1ccc(Cl)cc1)N/N=C/c1ccc([N+](=O)[O-])o1 | 23µM | 0 | 0 | 0 | 0 | ?
COc1ccc(CC(=O)Nc2nc(C(C)(C)C)cs2)cc1 | 13µM | 0 | - | 0 | 0 | ?
COc1ccc(CNC(=O)Cn2nc(C(F)(F)F)c(Br)c2C)cc1 | 0 | 0 | 0 | 0 | - | 0
COc1ccc(C2C3C=CCC(c4cccc(/C=C/c5ccccc5)c4)C3C(=O)N2Cc2ccccc2)cc1Cl (stereo not given) | 0 | - | - | - | - | 0
O=C(NCc1cnc2ccccn12)C1CCC(=O)N(Cc2cccc(F)c2)C1 (stereo not given) | 0 | 0 | 16µM | 0 | 0 | 0
COC(=O)c1c(NC(=O)C2COc3ccccc3O2)sc2c1CCN(C(=O)OC)C2 (stereo not given) | - | - | ? | 0 | - | -
CC[N+](CC)(CC)CCOc1cccc(OCC[N+](CC)(CC)CC)c1OCC[N+](CC)(CC)CC | 0 | - | 0 | 0 | 0 | 0
COc1ccc2nc(N(CCN(C)C)C(=O)/C=C/c3cccs3)sc2c1 | 0 | ? | 0 | 10µM | 0 | 0
CCN(CC)CCN(C(=O)/C=C/c1cccs1)c1nc2ccc(OC)cc2s1 | ? | - | 0 | 0 | - | 0
N#Cc1nc(-c2ccccc2)oc1NCc1ccco1 | 0 | 0 | 0 | ? | 0 | 0
O=C(NCc1cccc(Br)c1)c1cccn1-c1nnc(N2CCCCC2)s1 | 0 | 0 | 0 | 0 | - | 0
Cc1nc(CN(C)c2ncnc3cc(-c4ccc5c(c4)OCO5)ccc23)cs1 | 0 | - | - | - | - | 0
CCOc1ccc(CN2CCNC(=O)C2CC(=O)NCc2cc(C)n(C)n2)cc1 (stereo not given) | 0 | 0 | 0 | 0 | 0 | 0
NC(=O)C1CCN(C(=O)Cn2c(-c3cccs3)cc3ccccc32)CC1 | ? | 0 | 31.6µM | 0 | - | ?
CCc1nnc(NC(=O)/C=C/c2ccco2)s1 | 0 | 0 | 0 | 4.5µM | ? | ?
SMILES | Nrf2 inh | miR-21 act | ClpP mod | Nrf2 activator | p53 reactivation | A549 viability
O=S(=O)(c1ccc(Cl)cc1)N1CCN(c2nc(-c3cccs3)nc3ccccc23)CC1 | ? | 0 | 20µM! | 0 | 0 | 0
O=C(NNc1nc(-c2ccc(F)cc2)cs1)c1ccccc1 | 15µM | ? | - | 0 | ? | ?
Cc1cc2c(C)cc(=O)[nH]c2cc1NC(=O)CCl | ? | ? | ? | ? | 0 | 0
Cc1ccc(-n2c(SCc3nc(-c4ccc(Cl)cc4)no3)nnc2-c2ccncc2)cc1 | 23µM | 0 | 0 | 0 | - | 0
C/C(=N\NC(=O)CSCc1ccc([N+](=O)[O-])cc1)c1cccc(Br)c1 | 23µM | 0 | 0 | 0 | 0 | 0
NS(=O)(=O)c1ccc(CCNC(=O)c2ccc([N+](=O)[O-])s2)cc1 | 9.2µM | 0 | 0 | 0 | 0 | ?
